Screens: PubChem BioAssay, several laboratories
Shown are actives, neighbours in structure and some others; about 5.4% of the full set was active somewhere.
aDG glyco act: increases alpha dystroglycan glycosylation; 360,000 tested, 0.22% active; Pro5-aDG cells, alpha-DG glycosylation AlphaScreen (IIH6); 0% Pro5, 100% B10-LARGE cell signal; activation, % at 10 µM; AID 624168;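 active = activation of at least 8% versus controls, or a plate z-score of at least 8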;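 also: Pro5 are CHO cells carrying HIG-tagged alpha-DG that lacks glycosylation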
rCAG binder: molecules binding r(CAG) RNA repeats | r(CAG) RNA repeat, TO-PRO-1 dye displacement fluorescence | inhibition, % at 3 µM | 370,000 tested, 1.3% active;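 active = inhibition above the plate cutoff, the mean of all test compounds on that plate plus 3 SD, cut at about 35% in these data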;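 also: 0% = DMSO alone and 100% = 100 µM mitoxantrone as full dye displacement; higher means more dye released from RNA so lower well fluorescence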
A3A deaminase: human APOBEC3A DNA deaminase inhibition | 330,000 tested, 0.41% active | P31941 | AID 493011 | inhibition, % at 20 µM | recombinant A3A, FAM/TAMRA ssDNA deamination fluorescence;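 active = at least 40% inhibition at 20 µM here, with at most 30% in a related deaminase screen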;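 also: plate controls were A3A with DMSO for no effect and wells lacking A3A enzyme for full effect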
ALR inh: human ALR oxidase inhibition via reduced H2O2. P55789. purified ALR, DTT oxidation, H2O2 HRP-luminol luminescence. inhibition, % (test concentration not listed). 290,000 tested, 3.8% active. AID 485317;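 active = mean replicate inhibition above about 79%, with every replicate also reaching it, limit read from the data; inconclusive = only one of the two criteria met; inactive = mean below limit and not every replicate reaching it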
Target sequence (P55789 whole entry, looked up): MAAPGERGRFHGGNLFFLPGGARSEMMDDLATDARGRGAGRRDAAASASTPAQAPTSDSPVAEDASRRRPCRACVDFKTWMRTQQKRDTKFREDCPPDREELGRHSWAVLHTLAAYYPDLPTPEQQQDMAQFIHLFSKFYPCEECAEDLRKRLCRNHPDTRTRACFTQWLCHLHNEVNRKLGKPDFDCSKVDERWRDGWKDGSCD
A3G deaminase: inhibitors of human APOBEC3G DNA deaminase. AID 493012. 330,000 tested, 0.28% active. recombinant A3G, ssDNA deamination FAM/TAMRA fluorescence. inhibition, % at 20 µM. Q9HC16;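 active = inhibition of at least 40% at 20 µM, with no more than 30% in the related APOBEC3A deaminase screen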;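 also: plate controls were DMSO wells with A3G for no effect and wells lacking A3G enzyme for full effect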
Target sequence (Q9HC16 whole entry, looked up): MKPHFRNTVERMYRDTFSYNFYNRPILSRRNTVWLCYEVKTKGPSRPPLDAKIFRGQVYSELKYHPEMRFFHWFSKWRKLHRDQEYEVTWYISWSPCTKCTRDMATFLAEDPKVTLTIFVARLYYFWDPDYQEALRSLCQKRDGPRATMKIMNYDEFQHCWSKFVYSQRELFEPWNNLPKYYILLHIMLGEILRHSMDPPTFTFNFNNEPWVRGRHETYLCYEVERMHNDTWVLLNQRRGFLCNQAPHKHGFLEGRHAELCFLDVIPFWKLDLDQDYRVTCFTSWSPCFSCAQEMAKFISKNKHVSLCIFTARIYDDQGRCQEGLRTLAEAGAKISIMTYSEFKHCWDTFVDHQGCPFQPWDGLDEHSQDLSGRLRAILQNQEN
PHOSPHO1 inh: blocks human PHOSPHO1 phosphatase activity. 290,000 tested, 1.1% active. recombinant PHOSPHO1, absorbance phosphatase assay. Q8TCT1. inhibition, % at 13.3 µM; in the data active = inhibition above about 60%
Numbers without * were called inactive; ? = inconclusive; / = no result given.

SMILES	aDG glyco act	rCAG binder	A3A deaminase	ALR inh	A3G deaminase	PHOSPHO1 inh
Cc1ccc(S(=O)(=O)/N=C2/C=C(Sc3ncn[nH]3)C(=O)c3ccccc32)c(C)c1	/	/	/	-5	/	76*
O=C(c1cccs1)N1CCN(c2ccc(Cl)cc2)CC1	0	-5	-1	96*	-7	/
CC(NC(=O)C12CC3CC(CC(C3)C1)C2)C(=O)N/N=C/C1=C(N2CCOCC2)C(=C\c2ccccc2)/CC1 (centres undefined)	3	2	-1	-1	0	-5
O=C(O)CCCCCN1C(=O)/C(=C\c2cn(-c3ccccc3)nc2-c2cccs2)SC1=S	0	20	-2	-2	-3	0
CCCCCC[C@H](CN(CCCC)S(C)(=O)=O)c1ccccc1	/	0	/	/	/	/
COC(=O)[C@]12C[C@H](CC(=O)NCCc3ccccc3OC)C(=O)N(Cc3ccccc3)C1=C[C@H](COCc1ccccc1)O[C@@H]2C	/	5	/	/	/	/
C/C(=N\Nc1nc(C)cc(-c2ccccc2)n1)c1cccc(N)c1	2	0	-4	99*	-1	-3
O=C(NCc1cnn(-c2ccc(F)cc2)c1)C1CCC(=O)N(C2CC2)C1 (centres undefined)	0	-4	-5	-9	-5	61*
COc1ccc(/C=N/NC(=O)C(=O)N2CCCC2)cc1	0	-3	-4	-1	-8	1
c1ccc(OCc2nn3c(Cn4nnc5ccccc54)nnc3s2)cc1	1	3	5	9	39	83*
CCOC(=O)CC[C@H]1CC[C@]2(CCCN(S(C)(=O)=O)C2)O1	/	1	/	/	/	/
O=C(CN1CCCC1)Nc1c(C(=O)C2CC2)oc2ccccc12	0	-2	-5	2	-10	20
CC1Cc2nc(SCC(=O)Nc3nc4ccccc4s3)n(C)c(=O)c2S1 (centres undefined)	1	10	-5	99*	-10	2
COc1ccc(C=CC(=O)c2ccc(OCc3ccccc3)c(OC)c2)cc1OC	0	11	/	/	/	/
O=C(Nc1ccc(F)cc1)c1ccc(C(=O)N2CCOCC2)cc1	0	-3	-3	99*	-4	/
C=C(C)Cn1c(-c2ccncc2)n[nH]c1=S	0	-1	-3	51	-7	15
CCn1nc(C(=O)Nc2ccc(S(=O)(=O)Nc3ncccn3)cc2)c2ccccc2c1=O	0	4	3	-6	-5	-15
O=C(Cn1cnc2ccccc21)N/N=C/c1ccccn1	0	0	3	99*	-1	32
CCn1c(SCC(=O)Nc2ccc(N(C)C)cc2)nnc1C1CC1	0	-3	-3	99*	-7	40
COc1ccc(-c2cc(C(=O)NC3=NCCS3)c3ccccc3n2)cc1OC	-1	11	1	98*	-1	13
Cc1ccc(-n2ccnc(SCC(=O)NC3CCCC3)c2=O)cc1F	0	-4	0	94*	0	/
Cc1ncsc1CCC(=O)N1CCCC(Nc2ccc(C(C)C)cc2)C1 (centres undefined)	2	-6	-2	86*	-1	18
Cc1ccc(C(=O)NC(=S)NNC(=O)c2ccccc2)cc1	0	11	-9	98*	-3	-28
Cc1ccc(-c2nc3c(Cl)cc(C(F)(F)F)cn3c2Cc2ccccc2C(F)(F)F)cc1	0	35*	/	/	/	/
Cc1ccc(NC(=O)CSCC#N)cc1Cl	0	1	-1	99*	-2	8
SMILES	aDG glyco act	rCAG binder	A3A deaminase	ALR inh	A3G deaminase	PHOSPHO1 inh
O=C(Nc1ccc(S(=O)(=O)N2CCCC2)cc1)c1cccs1	0	4	2	23	-7	60*
O=C(O)CCN1C(=O)/C(=C/c2cn(-c3ccccc3)nc2-c2cccs2)SC1=S	0	31	-4	/	-7	78*
Cc1ccc(SCC(=O)Nc2ccc(F)cc2[N+](=O)[O-])cc1C	0	-3	-1	96*	-5	4
CCCn1c(SCC(=O)Nc2ccccc2Cl)nc(O)cc1=O	0	22	-1	/	13	/
CCn1c(SCc2c(F)cccc2F)nc2sc3c(c2c1=O)CCCC3	/	4	/	/	/	/
O=C(/C=C(\Nc1ccc(F)cc1)c1ccccc1)c1ccccc1	/	4	/	/	/	/
CC1(C)CN(c2ccccc2)N(C(=O)c2ccc(C#N)cc2)C1=O	0	-3	-2	85*	-4	52
COc1cccc(NC(=O)CSc2ncnc3c2cnn3Cc2ccccc2)c1	0	-2	6	90*	-1	-2
O=C1NC(=S)N/C1=C/c1cccc([N+](=O)[O-])c1	0	-3	1	1	-3	32
CCCc1c(C(=O)NNc2ccccc2OC)cnn1-c1ccccc1	0	-3	1	88*	-5	3
Cc1ccc(C(=O)NCC(=O)OCc2nc3sc(C)c(C)c3c(=O)[nH]2)cc1	/	3	/	/	/	/
CCN=C1Sc2nc3ccc(OCC)cc3cc2CN1CCOC	0	-4	1	-56	-2	72*
COC(=O)c1cc(C(c2ccccc2O)C2CCC(C)(C)O2)n2ccccc12 (centres undefined)	/	3	/	/	/	/
O=[N+]([O-])c1ccccc1N=Nc1ccc(O)cc1	0	5	0	80*	-4	/
CCc1ccc(OCc2n[nH]c(=S)n2Cc2ccccc2)cc1	0	12	-2	12	-5	90*
COc1cc(/C=C2/C(=N)N3C(=NC2=O)SN=C3S(C)(=O)=O)ccc1OS(=O)(=O)c1ccc(C)cc1	0	32	-1	54	0	17
CCn1c(NCc2cc(OC)c(OC)c(OC)c2)nc2ccccc21	0	-5	-5	97*	6	19
Nc1nc2c(ncn2[C@@H]2O[C@H](CNCC3=Cc4cc(O)ccc4OC3)[C@@H](O)[C@H]2O)c(=O)[nH]1	0	4	/	/	/	/
OC1CCN(C(=S)Nc2ccc(Nc3ccccc3)cc2)CC1	1	1	1	99*	-3	4
CCn1c(C)nnc1SCC(=O)Nc1nccs1	0	-1	-3	-7	-10	40
Cc1cccc(NC(=S)Nc2ccc(N3CCOCC3)cc2)c1C	0	-3	-1	99*	-1	-2
O=C(C1CCCCC1)n1ccc2ccc(-c3ccc4ccn(Cc5ccccc5)c4c3)cc21	/	12	/	/	/	/
O=C(NCc1cccs1)C1CCCN(S(=O)(=O)c2ccccc2)C1 (centres undefined)	/	4	/	/	/	/
COc1ccc(OCC(=O)NNC(=S)NC(=O)c2ccc([N+](=O)[O-])cc2)cc1	0	12	-7	/	25	-34
CCc1ccc(-c2nc(CCl)cs2)cc1	0	1	-3	21	-6	-9
C[C@@H]1C=CCCO[C@]12C(=O)N(Cc1ccc(F)cc1)c1cccc(Br)c12	/	1	/	/	/	/
